About 83,000 compounds went through this panel and 20% of them were active in at least one assay; those are over-represented in the sample as a whole.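 Single-dose data. Exposure time 48 hours. Values below 10 considered active.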 Unmarked numbers belong to inactive results. Activity calls are given as the source filed them.
Tests used:
Assay in all cases: NCI-60 one-dose screen, 48 h (100 = growth as untreated, 0 = no growth, -100 = all killed)
[1] = system: HCT-15 colon; details: 10 µM unless noted
[2] = system: HT29 colon; details: 10 µM unless noted
[3] = system: SNB-75 CNS; details: 10 µM unless noted
[4] = system: SNB-19 CNS; details: 10 µM unless noted
[5] = system: U251 CNS; details: 10 µM unless noted
[6] = system: PC-3 prostate; details: 10 µM unless noted
[7] = system: SK-MEL-5 melanoma; details: 10 µM unless noted
[8] = system: LOX IMVI melanoma; details: 10 µM
[9] = system: SK-MEL-28 melanoma; details: 10 µM unless noted
[10] = system: SK-MEL-2 melanoma; details: 10 µM unless noted
[11] = system: EKVX NSCLC; details: 10 µM unless noted
[12] = system: SN12C renal; details: 10 µM unless noted
[13] = system: UO-31 renal; details: 10 µM unless noted
[14] = system: TK-10 renal; details: 10 µM unless noted
[15] = system: ACHN renal; details: 10 µM unless noted
[16] = system: CAKI-1 renal; details: 10 µM unless noted
[17] = system: A498 renal; details: 10 µM unless noted
[18] = system: CCRF-CEM leukemia; details: 10 µM unless noted
[19] = system: MOLT-4 leukemia; details: 10 µM unless noted
[20] = system: UACC-62 melanoma; details: 10 µM unless noted

Row | SMILES | growth [1] | growth [2] | growth [3] | growth [4] | growth [5] | growth [6] | growth [7] | growth [8] | growth [9] | growth [10] | growth [11] | growth [12] | growth [13] | growth [14] | growth [15] | growth [16] | growth [17] | growth [18] | growth [19] | growth [20]
1 | Cc1ccccc1NC(=O)Cc1csc2[n+]1C(=O)/C(=C/c1ccc([N+](=O)[O-])cc1)S2 | 100% | 113% | 80.9% | 102% | 92.2% | 85.9% | 94.3% | 86.6% | 95.8% | 108% | 92.8% | 99.6% | 71.8% | 117% | 90.4% | 93.4% | 75% | 99.1% | 88.2% | 
2 | COC(=O)c1nc(=S)[nH]c(C(=O)OC)c1C(=O)c1ccc(Cl)c(Cl)c1 | 105% | 112% | 92.7% | 105% | 103% | 106% | 101% | 99.2% | 124% | 107% |  |  |  |  | 114% | 94.6% | 130% |  | 130% | 102%
3 | O=C(NOC(=O)c1ccccc1)c1ccccc1 | 101% | 110% | 108% | 109% | 105% | 90.2% | 105% | 100% | 119% | 97% | 95.7% | 108% |  | 97.8% | 101% | 86.5% | 94.6% | 70.6% | 93% | 
4 | CCC(C)C(N)C(=O)NC(CC(N)=O)C(=O)NC(CC(C)C)C(=O)NC(CCCCN)C(=O)NC(C)C(=O)NC(CC(C)C)C(=O)NC(C)C(=O)NC(C)C(=O)NC(CC(C)C)C(=O)NC(C)C(=O)NC(CCCCN)C(=O)NC(CCCCN)C(=O)NC(C(=O)NC(CC(C)C)C(N)=O)C(C)CC (centres undefined) | 101% | 105% | 85.3% | 98.1% | 69.9% | 80.5% | 3.42% (active) | 101% |  | 115% | 91.2% | 89.5% | 97.4% | 106% | 87.3% | 85.3% |  | 83.8% | 94% | 9.79% (active)
5 | CCCCC(C=O)(C=C=C(C)C)CC (centres undefined) | 98.2% | 109% | 87.3% | 102% | 96.8% | 92.6% | 104% | 96.8% | 101% | 111% |  | 102% | 93.4% |  | 99.3% | 98.2% | 82% | 88.5% | 97% | 95.8%
6 | NC(=Nc1nc(-c2ccccn2)cc2ccccc12)c1ccccn1 | 21.5% | 13.6% | 41% | 22.5% | 10.3% | 20.6% | -79.4% (active) | -5.24% (active) |  | 66.5% | 16.5% | 26.2% | 2.9% (active) | 31.5% | 8.11% (active) | 2.97% (active) |  | 0.348% (active) | -3.87% (active) | 3.59% (active)
7 | O=C1C=CC(=O)N1c1cccc2c1CCCC2 | 98.4% | 102% | 85.9% | 92.6% | 98.2% | 98.9% | 102% | 107% | 99.1% |  |  |  |  | 102% | 79.3% | 82.3% | 96.2% | 9.65% (active) | 74.2% | 99.3%
8 | Cc1c(O)ccc(SC#N)c1C | 96.9% | 112% | 95.3% | 96.5% | 101% | 86.1% | 106% | 101% | 99.5% | 103% | 121% | 95.3% |  | 107% | 103% | 98.5% | 127% | 30.7% | 97.5% | 
9 | CCCCCCN(CCCCCC)CCCNc1nccc2ccccc12 | 17% | -11.6% (active) | 33.5% | 20.3% | 9.66% (active) | 20.4% | -91.3% (active) | -39.3% (active) | 13.1% | 21.4% |  | 18.7% |  |  | 19.2% | 21.4% |  | 12.4% | 11.8% | 21.8%
10 | c1csc(-c2[nH]nc3c2CCc2ccccc2-3)c1 | 30.7% | 92.4% | 55.6% | 70.3% | 78.1% | 81.7% | 84.8% | 97.5% | 104% |  |  | 93.5% | 53.8% | 27.8% | 82.3% | 79% | 77.7% | 98.1% | 69.6% | 90%
11 | COc1ccc2c(c1)c(CC(=O)O)c(C)n2C(=O)c1ccc(Cl)cc1 | 104% | 111% | 84.7% | 110% | 90.3% | 104% | 93.6% | 90.9% | 97.3% | 106% |  | 97.4% | 65.6% |  | 95.3% | 88.1% | 81.9% | 89.7% | 113% | 95.5%
12 | CCCCOS(=O)(=O)c1ccccc1 | 102% | 104% | 85.9% | 103% | 104% | 101% | 117% | 97.1% | 126% | 99.9% | 108% | 100% | 99.8% | 106% | 103% | 93.2% | 128% | 110% | 166% | 
13 | CCCCCC[C@@H](O)C/C=C\CCCCCCCC(=O)OCCOC | 103% | 101% | 90% | 97.8% | 105% | 90.4% | 96.2% | 86% | 105% | 97.6% |  | 98.3% |  | 99.1% | 100% | 103% | 107% | 94.3% | 122% | 
14 | CCOc1ccc2c(c1)/C(=C\C=C\C1CC(C)C3CC(OCC)CCC3N1CC)CC(C)N2CC (centres undefined) | 17.8% | -33.4% (active) | -0.249% (active) | 22.2% | 6.59% (active) | 3.32% (active) | -86.3% (active) | 16.3% | 22.8% | -54.6% (active) |  | 6.7% (active) | 0.241% (active) |  | 12% | 17.9% | 15% | -40.3% (active) | -42.5% (active) | 32.5%
15 | CN(C)CCN(C)CC(C)(C)C(=O)/C=C/c1ccc(Cl)c(Cl)c1 | -86.4% [100 µM] (active) | -77.5% [100 µM] (active) | -99.3% [100 µM] (active) | -98.6% [100 µM] (active) | -95.1% [100 µM] (active) | -87.2% [100 µM] (active) | -99.3% [100 µM] (active) |  | -98.6% [100 µM] (active) | -93.3% [100 µM] (active) | -82.4% [100 µM] (active) | -96.2% [100 µM] (active) |  | -97.7% [100 µM] (active) |  | -100% [100 µM] (active) | -96% [100 µM] (active) | -0.943% [100 µM] (active) | -23.3% [100 µM] (active) | -95.6% [100 µM] (active)
16 | C[C@@]1(CO)[C@H](O)CC[C@@]2(C)[C@H]1CC[C@H]1C[C@@H]3C[C@@]12CC[C@@]3(O)COC(=O)CN | 54% | 38.7% | 57.3% | 59.6% | 44.3% | 45.4% | -43.8% (active) | 29% |  | 102% | 74.2% | 61.6% | 22.7% | 85.3% | 14.6% | 17% |  | 32.8% | 28.2% | 26.3%
17 | Oc1c(Cl)cc(Cl)cc1C=NCC1CCC(CN=Cc2cc(Cl)cc(Cl)c2O)CC1 (centres undefined) | 84.9% | 103% | 66.9% | 79.8% | 83% | 77.6% | 94.4% | 69.6% | 89.2% | 92.9% |  | 86.3% | 45.8% |  | 101% | 91.7% | 113% | 59% | 78.1% | 97.7%
